This note sets out measurements from PubChem BioAssay (NCI).

About 83,000 compounds went through this panel and 20% of them were active in at least one assay; those are over-represented in the sample as a whole.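 Percent growth is the endpoint: 0 to 100 indicates growth inhibition (40 means 60% inhibition), 0 means no net growth, and negative values indicate cell death.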 Unmarked numbers belong to inactive results. The source made the active and inactive calls. Rule for the calls: active = growth percent below 10; inactive = the rest.

The subject of this assay is HL-60(TB) leukemia. Kind of assay: NCI-60 one-dose screen, 48 h (100 = growth as untreated, 0 = no growth, -100 = all killed). Particulars: 10 µM unless noted.
For `Cc1nc(NN)c([N+](=O)[O-])c(NN)n1`, the growth was 68.1%.

As for `COc1ccc2c(c1)c(-c1nc(-c3c[nH]c4ncccc34)cs1)cn2CCCN1CCOCC1`, the growth was 17.4%.

On to `CC[C@@H]1OC(=O)[C@H](C)[C@@H](O[C@H]2C[C@@](C)(OC)[C@@H](O)[C@H](C)O2)[C@H](C)[C@@H](O[C@@H]2O[C@H](C)C[C@H](N(C)C)[C@H]2O)[C@](C)(O)C[C@@H](C)[C@@H]2N[C@@H](COCCOC)O[C@H]([C@H]2C)[C@]1(C)O`, for which the growth is 94.2%.

Regarding `COc1ccc(/C(Cl)=N/N=C(\Cl)c2cc(OC)c(OC)c(OC)c2)cc1OC(C)=O`, the growth is 81.2%.

`CC1(C)OC2COC3(C(=O)O)OC(C)(C)OC3C2O1` (centres undefined): the growth was 106%.

As for `C=C1C(=O)O[C@H]2[C@H]1CC/C(Cn1cc(CNC(=O)Cc3cn(C(=O)c4ccc(Cl)cc4)c4ccc(OC)cc34)nn1)=C\CC[C@@]1(C)O[C@@H]21`, the growth was -53.4% (active).

Consider `COc1cccc(-c2cc(-c3ccc(Nc4nc(Nc5ccc(Cl)cc5)nc(Nc5ccc(Cl)cc5)n4)cc3)nc(N)c2C#N)c1`, for which the growth was 24.5%.

For `COc1cc2c(cc1O)CC[C@@H]1[C@@H]2CC[C@]2(C)[C@@H](NCCN(C)C)CC[C@@H]12`, the growth is -67.7% (active).

In the case of `Cc1cc(O)ccc1O`, the growth is -14.1% (active).

In the case of `COC(=O)[C@]12CC[C@@H](C)[C@H](C)[C@@H]1C1=CC[C@@H]3[C@@]4(C)C(C=O)=C[C@@](C)(COS(C)(=O)=O)C4[C@H](O)C[C@@]3(C)[C@]1(C)CC2` (some centres undefined), the growth was -34.4% (active).

Consider `CCN1CCN(CC(=O)Nc2nc3ccc(NCc4ccc(C)cc4)cc3s2)CC1`, for which the growth is 32.5%.

For `COC(=O)[C@@H](OC)[C@@H]1Cc2cc3cc(OC4CC(OC5CC(O)C(O)C(C)O5)C(O)C(C)O4)c(C)c(O)c3c(O)c2C(=O)[C@H]1OC1CC(OC2CC(OC3CC(C)(O)C(O)C(C)O3)C(O)C(C)O2)C(O)C(C)O1` (some centres undefined), the growth was -33.5% (active).

As for `Nc1ccc(NC(=O)c2ccccc2)c2c1C(=O)c1ccccc1C2=O`, the growth is 135%.

With `O=C(O)/C=C/C(=O)NCc1ccccc1`, the growth is 105%.

`O=C1c2ccccc2-c2cn(Cc3ccccc3)c3cccc(c23)C1c1cccnc1` (centres undefined): the growth is 16.3%.

Regarding `COc1cc(/C=C/c2cc(/C=C/c3ccc(O)c(OC)c3)nc(N)n2)ccc1O`, the growth was 3.67% (active).

For the compound `C=C(C)[C@@H]1CC[C@]2(C(=O)OC)CC[C@]3(C)[C@H](CC[C@@H]4[C@@](C)(CCc5nn[nH]n5)[C@H](C(=C)C)CC[C@]43C)[C@@H]12`, the growth is -11% [100 µM] (active).

On to `O=C(Cn1cc(CN2C(=O)c3ccccc3S2(=O)=O)nn1)Nc1ccc([N+](=O)[O-])cc1Cl`, for which the growth is 94.6%.

For `CCNNC(=O)[C@@H]1[C@H](c2cc(OC)c(OC)c(OC)c2)c2cc3c(cc2[C@H](O)[C@H]1CO)OCO3`, the growth was -24.1% (active).

Regarding `FC(F)(F)c1cc(N2CCCCC2)nc(NCCCNc2ccnc3cc(Cl)ccc23)n1`, the growth is 42.1%.

On to `Cc1[nH]c(C2CC(c3ccc(C(F)(F)F)c(F)c3)=NN2c2ccccc2)c(C)c1C(=O)NCC(F)(F)F` (centres undefined), for which the growth was 87.6%.

In the case of `O=S(c1ccccc1)c1ccc2nnnn2n1` (centres undefined), the growth was 42.5%.

Regarding `CSc1ncccc1C(=O)OCC(=O)Nc1oc(C)c2c(C)n[nH]c(=O)c12`, the growth was 98.2%.

On to `COC(=O)c1c2c(c[n+]([O-])c1C)C(=O)C=C(NCc1ccccc1)C2=O`, for which the growth was -49.4% (active).
